Data reported in PMC4336329 (PLoS ONE, 2015).
In all, about 310,000 compounds went through this assay and about 14,000 (4.5%) showed an effect of 50% or more. Effects have a minus sign here. The sample holds strong results, similar compounds and a random draw of the others, so the mix is not that of the screen.

molecular target: human ether-à-go-go-related gene (hERG) potassium channel (human, UniProt Q12809); test: primary screen, population patch clamp on CHO cells stably expressing hERG; higher = less effect of the substance
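Also: peak tail current of the secondary pulse compared with the same well before compound.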

Sequence of human ether-à-go-go-related gene (hERG) potassium channel (Q12809 whole entry, looked up): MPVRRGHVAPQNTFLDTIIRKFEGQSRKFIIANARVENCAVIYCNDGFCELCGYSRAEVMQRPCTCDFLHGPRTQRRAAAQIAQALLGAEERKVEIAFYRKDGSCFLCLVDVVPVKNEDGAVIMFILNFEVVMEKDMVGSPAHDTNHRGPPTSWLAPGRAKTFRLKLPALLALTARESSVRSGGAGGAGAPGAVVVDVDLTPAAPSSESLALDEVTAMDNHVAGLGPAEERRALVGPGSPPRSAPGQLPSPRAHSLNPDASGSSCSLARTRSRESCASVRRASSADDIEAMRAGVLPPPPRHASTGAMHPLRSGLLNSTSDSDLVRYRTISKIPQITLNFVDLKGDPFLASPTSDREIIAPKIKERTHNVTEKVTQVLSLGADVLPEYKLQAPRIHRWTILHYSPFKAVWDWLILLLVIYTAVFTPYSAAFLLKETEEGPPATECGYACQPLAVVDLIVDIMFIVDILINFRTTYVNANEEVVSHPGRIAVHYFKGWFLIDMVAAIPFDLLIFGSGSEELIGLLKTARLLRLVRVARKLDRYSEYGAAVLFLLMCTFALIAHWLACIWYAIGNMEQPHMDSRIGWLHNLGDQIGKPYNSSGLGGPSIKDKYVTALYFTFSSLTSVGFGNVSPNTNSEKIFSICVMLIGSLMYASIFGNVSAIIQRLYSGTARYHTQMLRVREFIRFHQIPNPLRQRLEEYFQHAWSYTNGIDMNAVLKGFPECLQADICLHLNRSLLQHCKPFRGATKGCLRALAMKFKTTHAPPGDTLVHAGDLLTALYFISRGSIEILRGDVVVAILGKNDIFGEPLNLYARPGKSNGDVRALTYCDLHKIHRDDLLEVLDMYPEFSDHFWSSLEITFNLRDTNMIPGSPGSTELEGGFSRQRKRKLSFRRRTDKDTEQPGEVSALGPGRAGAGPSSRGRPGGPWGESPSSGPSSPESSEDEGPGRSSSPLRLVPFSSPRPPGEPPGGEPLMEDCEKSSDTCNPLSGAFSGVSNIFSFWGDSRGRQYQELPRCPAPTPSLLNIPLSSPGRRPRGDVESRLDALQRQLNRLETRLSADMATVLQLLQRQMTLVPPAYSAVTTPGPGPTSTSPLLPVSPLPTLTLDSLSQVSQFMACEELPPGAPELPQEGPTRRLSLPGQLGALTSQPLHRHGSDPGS

Compound	hERG current change (%, negative = inhibition) at 10uM [%]
O=C(Nc1nccs1)c1cc2c(s1)CCCCC2	6.98
COc1cccc(OCCCCN2CCCCC2)c1	-8.36
CC(=O)c1ccccc1C(=O)N(C)C1CCCN(Cc2ccccc2F)C1 (stereo not shown)	15.2
O=C(O)C(=O)O.O=C(c1ccccc1)N1CCN(C2CCCCC2)CC1	-31.9
O=C(CN(Cc1ccc(Cl)cc1)C(=O)CN1C(=O)COc2ccccc21)NC1CCCC1	15
O=C1CSC(c2ccc(Cl)cc2)N1C1CCCCC1 (stereo not shown)	-14.4
COCCNc1c2c(c(C#N)c3nc4ccccc4n13)CCCC2	-44.1
Fc1ccccc1C1c2[nH]c3ccccc3c2CCN1Cc1ccoc1 (stereo not shown)	-51.7
CCOC(=O)c1cc(C#N)c(N2CCCC2)nc1-c1ccccc1	-7.5
NC(=O)CSc1nc2c(sc3ccccc32)c(=O)n1CCCN1CCOCC1	-52.8
CC(C)Cn1cnc2sc3c(c2c1=N)CCCC3	-25.2
CCCC(=O)N1CCN(c2nc3ccc(Cl)cc3s2)CC1	-70.2
CN(C(=O)c1ccc(NC(=O)Cc2ccc(NC(=O)C3CCCN(C(=O)C4CC4)C3)cc2)cc1)C1CC1 (stereo not shown)	-4.41
C=C(C)COc1ccc(-c2[nH]ncc2Oc2ccc(OC)cc2)c(O)c1	-14.9
COc1cccc(CCNCc2c(F)cccc2F)c1.O=C(O)C(=O)O	-15.1
CNC(=O)/C(=C\C=C\c1ccccc1)NC(=O)c1ccc([N+](=O)[O-])cc1	-77.6
COc1cc(C(=O)NCCc2cn3ccc(C)cc3n2)cc(OC)c1OC	-27
CC(CCc1ccccc1)OS(N)(=O)=O (stereo not shown)	8.74
CC(C)(C)NC(=O)C(OC(=O)c1cccs1)c1ccccc1 (stereo not shown)	58.8
O=C(CSc1nnnn1C1CC2C=CC1C2)Nc1ccc(C(=O)O)cc1 (stereo not shown)	-6.04
NC(N)=N/N=C/c1c(Cl)cccc1Cl	-10.3
O=C1CSC(c2ccncc2)N1Cc1ccc(F)cc1 (stereo not shown)	1.53

Compound	hERG current change (%, negative = inhibition) at 10uM [%]
Nc1ccc2nc3c(c(Cl)c2c1)CCCC3	-22.7
Cc1ccc(C2(CCN)CCOC(C(C)C)C2)cc1 (stereo not shown)	17
Cc1cccc(CN2CCC(CNC(=O)Nc3ccc(F)c(Cl)c3)CC2)c1	-74.9
Cc1ccccc1C(=O)Nc1cccc(NC(=O)c2cccnc2)c1	-9.39
CCOC(=O)c1c(NC(=O)CSc2nc3c(c(=O)n(C)c(=O)n3C)n2C(C)C)sc(C)c1C	-0.527
Cc1cc(C)cc(C(=O)N(CCc2ccccc2)C2=CC3CCC(C2)N3C)c1.Cl (stereo not shown)	-60.7
Cc1n[nH]c(=O)nc1N1CCc2ccccc2C1	4.47
Cc1cc(OCc2cccc(Cl)c2)c(C)cc1CN1CCOCC1	0.275
CC(C)[C@@H](C(=O)NCc1ccco1)N1C(=O)N2CCc3c([nH]c4ccccc34)[C@@]2(C)C1=O	-15.6
CC(=O)N1CCN(C(=O)c2cc(=O)c3ccccc3o2)CC1	26.2
COc1ccc(C(CC(=O)NCCN2CCOCC2)NS(=O)(=O)c2ccc(C)cc2)cc1 (stereo not shown)	5.28
COc1ccc(C2CC(=O)C(C=NCCO)=C(O)C2)cc1OC (stereo not shown)	4.15
O=C(NCC1CC1)c1onc(CSc2ccc(F)c(F)c2)c1C(=O)NCC1CC1	-56.1
OC(CN1CCOCC1)Cn1c2ccccc2c2ccccc21 (stereo not shown)	2.42
O=S(=O)(c1ccccc1)N1CCN(C(=S)NCc2ccccc2)CC1	-50.3
O=C(C[n+]1cn(C(F)F)c2ccccc21)c1ccc(Br)cc1.[Br-]	-9.95
C=CCn1c(SCC(=O)NNC(=S)Nc2ccccc2)nnc1-c1ccccc1	15.9
COc1ccc(/C=N/NC(=O)CCn2c3ccccc3c3ccccc32)cc1O	5.18
COc1ccc(C(=O)N2CCC(C(=O)Nc3ccc(OC)c(OC)c3)CC2)cc1	1.37
O=C(Nc1ccc2c(c1)CCC2)Nc1ccc(F)cc1F	15.5
c1ccc(COCCC2CO2)cc1 (stereo not shown)	5.49
CC(C(=O)N1CCCC1)N(C)CC(=O)Nc1cccc(F)c1 (stereo not shown)	-0.435

Compound	hERG current change (%, negative = inhibition) at 10uM [%]
NC(=O)c1ccc(-c2noc(-c3cccc(Cl)c3)n2)cc1	19.4
Cc1ccc(C(=O)NCC(=O)OCC(=O)Nc2ccc(Cl)cc2C(F)(F)F)cc1C	-4.47
CCCCCC(O)(CCN1CCCCC1)c1ccccc1.Cl (stereo not shown)	-82.4
COc1ccc(CNC/C=C/c2ccccc2)cc1.Cl	-42.2
Cc1cc(N2CCN(c3ccccc3)CC2)nc2ccccc12	3.04
Cc1cc(N2CCN(C(c3ccccc3)c3ccccc3)CC2)n2ncnc2n1	-5.7
O=C(c1ccco1)c1cn(Cc2ccc(Cl)cc2)c2ccccc12	15.9
CCOC(=O)C1CN(S(C)(=O)=O)c2cc(CC(=O)OC)ccc2O1 (stereo not shown)	1.78
COCC(=O)N1CCCC(C(=O)c2ccc(-c3ccccc3)c(F)c2)C1 (stereo not shown)	-23.3
CCOc1ccc2oc(C(=O)N3CCN(c4ccccc4OCC)CC3)c(C)c2c1	-52.6
Cc1c(CCOC(=O)C23CC4CC(CC(C4)C2)C3)sc[n+]1Cc1ccccc1.[Cl-]	-8.89
Cc1ccc(OCC(=O)Nc2ccc(CN3CCCCC3)cc2)c(C)c1	-69.4
CCc1nc(Nc2ccncc2)c2oc3ccccc3c2n1.Cl	-58.5
COc1cccc(CN2CCN(C(=O)c3cccs3)CC2)c1OC	-4.33
CN(C)C(=O)COC(=O)c1ccccc1NC(=O)c1ccco1	-15.7
CCc1ccc(CN(C(=O)c2cc3ccccc3oc2=O)C2CCS(=O)(=O)C2)cc1 (stereo not shown)	-56.5
CCOc1ccc(NC(=O)CSc2nnc(CNC(=O)c3ccco3)o2)cc1	-10.2
Cc1ccc2c(CC(=O)Nc3c(C)n(C)n(-c4ccccc4)c3=O)coc2c1	-7.21
COCC(=O)Nc1ccc(C(C)C)cc1	-1.68
CSc1ccc(CN(C)C(=O)c2cc3ccccc3o2)cc1	21.2
C=CCn1c(SCCCc2ccccc2)nc2c1c(=O)[nH]c(=O)n2C	-26.1
CCN(CC)c1cc(C)c2cc(NC(=O)c3ccccc3OC)ccc2n1	-18.6

Compound	hERG current change (%, negative = inhibition) at 10uM [%]
C/C(=N\NC(=O)c1ccncc1)c1cccc(NC(=O)c2ccc(C(C)(C)C)cc2)c1	-53.7
CCOC(=O)C1CCN(C(=O)CNC(=O)Cn2c(C)cc3ccccc3c2=O)CC1	6.61
Cc1ccc2c(CC(=O)Nc3ccc(N4CCN(C)CC4)cc3C)coc2c1	-72.8
Cc1cccc(N(C(=O)Cn2nnc3ccccc32)C(C(=O)NC(C)(C)C)c2ccsc2)c1C (stereo not shown)	19.7
Cn1c(N2C(=O)CC(Cc3ccccc3)C2=O)nc2ccccc21 (stereo not shown)	-17.6
Cc1cc(=O)[nH]c2c1c(C)nn2C1CCCCC1	-3.84
Cc1ccc(Cn2c(N3CCCCCC3)nc3c2c(=O)[nH]c(=O)n3C)cc1	0.362
CCc1ccccc1NC(=O)CN1CCN(C(=O)CNC(=O)c2ccccc2F)CC1	-13.5
CCCCN(C)CCN1C(=O)C2C(C(=O)Nc3ccc(Cl)cc3)C3C=CC2(O3)C1C(=O)NC1CCCCC1 (stereo not shown)	-70.2
O=C(NN1CC(C(=O)OCc2ccc(Br)cc2)CC1=O)c1ccccc1 (stereo not shown)	-21.2
Cc1cccn2c(=O)c3cc(C(=O)NC4CCCC4)c(=N)n(C4CCCC4)c3nc12	-79.2
CCN1CCN(C(=S)Nc2ccc([N+](=O)[O-])cc2)CC1	-26.6
Cn1c(=O)oc2cc(S(=O)(=O)N3CCC(C(=O)NCc4ccc(F)cc4)CC3)ccc21	-8.93
CSc1scc2c1-c1nc(SCC(=O)C(C)(C)C)ncc1CC2	11
COc1ccc(NC(=O)c2ccc([N+](=O)[O-])o2)cc1	11.1
COc1ccc(/C(C)=N/NC(=O)c2cc(C)[nH]n2)c(OC)c1	1.33
COc1ccc(Nc2nc3ccccc3n3nnnc23)cc1	-7.93
Cc1ccc(S(=O)(=O)Nc2c(C)n(C)n(-c3ccccc3)c2=O)cc1	9.73
Cc1cc(C)c(OCC(O)CN2CCN(C(=O)c3ccccc3)CC2)c(C)c1.O=C(O)C(=O)O (stereo not shown)	-46.4
